Assay results: PubChem BioAssay (NCI)
This is part of a sample that, as a whole, favours compounds with a hit. Of some 79,000 tested, about 15% had one in any assay. Active and inactive are the calls of the source. Rule as the data show it: active = growth inhibition above about 70%; inactive = the rest.

Columns and labels:
[1] = NCI Yeast Anticancer Drug Screen. Data for the rad50 strain (AID 155);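 also: 0% = growth of vehicle-only cultures of the same strain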; conditions: S. cerevisiae rad50 strain growth inhibition, stronger effect = higher value
Summary of the method: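 A DNA repair-deficient yeast mutant serves as the test organism; compound-induced growth inhibition is calculated against vehicle-treated cells.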

[2] = NCI Yeast Anticancer Drug Screen. Data for the mec2-1 strain (AID 157); conditions: S. cerevisiae mec2-1 strain, stronger effect = higher value
Summary of the method: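 Each compound was tested on mec2-1 yeast, a strain altered in DNA damage repair or cell cycle control. Growth inhibition is reported relative to vehicle.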

[3] = NCI Yeast Anticancer Drug Screen. Data for the sgs1 mgt1 strain (AID 161);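 also: 0% = growth of cultures given vehicle only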; conditions: S. cerevisiae sgs1 mgt1 strain, stronger effect = higher value
Summary of the method: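 Genetically altered yeast, compound exposure, growth inhibition relative to vehicle.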

[4] = NCI Yeast Anticancer Drug Screen. Data for the cln2 rad14 strain (AID 165);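 also: 0% = growth equal to vehicle treated cultures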; conditions: S. cerevisiae cln2 rad14 strain, stronger effect = higher value
Summary of the method: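 Test compounds were added to cln2 rad14 yeast cultures; inhibition of growth was then determined by comparison with vehicle treatment.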

[5] = NCI Yeast Anticancer Drug Screen. Data for the bub3 strain (AID 167); conditions: S. cerevisiae bub3 mutant strain, stronger effect = higher value
Summary of the method: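 Inhibition values come from growth of compound-treated mutant yeast normalised to vehicle-treated controls.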

[6] = NCI Yeast Anticancer Drug Screen. Data for the mlh1 rad18 strain (AID 175); conditions: S. cerevisiae mlh1 rad18 strain growth inhibition, stronger effect = higher value
Summary of the method: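 Inhibition values reflect reduced growth of mutant yeast versus vehicle-treated controls following compound exposure; the mutations affect DNA damage repair.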

[7] = at 5.0 µM (retest, dose inferred, filed as 0.5)
[8] = at 50.0 µM (retest, dose inferred, filed as 5.0)

Measured: growth inhibition

CN(C)N=Nc1ccc(Cl)c2ncccc12
inactive: [1]; [7] 3% | [1]; [8] -2% | [1]; at 50.0 µM 0.2% | [2]; [7] -2% | [2]; [8] -2% | [2]; at 50.0 µM 2.1% | [3]; [7] 0% | [3]; [8] 2% | [3]; at 50.0 µM -2.45% | [4]; [7] -2% | [4]; [8] -5% | [4]; at 50.0 µM 64.2% | [5]; [7] -2% | [5]; [8] 1% | [5]; at 50.0 µM -4.15% | [6]; [7] -2% | [6]; [8] 7% | [6]; at 50.0 µM 6.75%

O=S(=O)(O)c1ccc(O)c2cc(Nc3ccccc3)ccc12
inactive: [1]; [7] -3% | [1]; [8] -26% | [1]; at 50.0 µM 44% | [2]; [7] -3% | [2]; [8] -29% | [2]; at 50.0 µM 20.9% | [3]; [7] -4% | [3]; [8] -31% | [3]; at 50.0 µM 26.2% | [4]; [7] 2% | [4]; [8] -37% | [4]; at 50.0 µM -28.6% | [5]; [7] 2% | [5]; [8] -25% | [5]; at 50.0 µM 11.6% | [6]; [7] 3% | [6]; [8] -23% | [6]; at 50.0 µM 25.5%

Cn1c2ccccc2c2c(C#N)c(C#N)c([N+](=O)[O-])cc21
inactive: [1]; [7] 30% | [2]; [7] 29% | [3]; [7] 9% | [4]; [7] 9% | [4]; at 50.0 µM 42% | [5]; [7] 27% | [6]; [7] 26%
active: [1]; [8] 98% | [1]; at 50.0 µM 97.2% | [2]; [8] 98% | [2]; at 50.0 µM 78.5% | [3]; [8] 98% | [3]; at 50.0 µM 75.2% | [4]; [8] 97% | [5]; [8] 98% | [5]; at 50.0 µM 93.2% | [6]; [8] 98% | [6]; at 50.0 µM 76.8%

Oc1ccc(-c2ccccc2)cc1Br
inactive: [1]; [7] 14% | [2]; [7] 3% | [3]; [7] 1% | [4]; [7] -9% | [5]; [7] -3% | [6]; [7] 9%
active: [1]; [8] 99% | [1]; at 50.0 µM 99.4% | [2]; [8] 100% | [2]; at 50.0 µM 99.7% | [3]; [8] 99% | [3]; at 50.0 µM 99.5% | [4]; [8] 99% | [4]; at 50.0 µM 98.5% | [5]; [8] 99% | [5]; at 50.0 µM 99.5% | [6]; [8] 99% | [6]; at 50.0 µM 99.5%

CN(C)C1CCC(N=Nc2cc([N+](=O)[O-])ccc2C(=O)O)CC1 (configuration not stated)
active: [1]; at 50.0 µM 86.2% | [3]; at 50.0 µM 83.6% | [5]; [8] 87% | [5]; at 50.0 µM 94.3% | [6]; at 50.0 µM 84.9%
inactive: [1]; [7] -7% | [1]; [8] 55% | [2]; [7] 7% | [2]; [8] 23% | [2]; at 50.0 µM 56.7% | [3]; [7] -2% | [3]; [8] 49% | [4]; [7] 1% | [4]; [8] 18% | [4]; at 50.0 µM 15.6% | [5]; [7] 7% | [6]; [7] -1% | [6]; [8] 61%

COc1ccc(/C=c2\sc3nnc(CCC(=O)Nc4cccc(C(F)(F)F)c4)n3c2=O)cc1
inactive: [1]; [7] -2% | [1]; [8] 28% | [1]; at 50.0 µM 29.9% | [2]; [7] 0% | [2]; [8] 43% | [2]; at 50.0 µM 53.4% | [3]; [7] -2% | [3]; [8] 51% | [3]; at 50.0 µM 44.9% | [4]; [7] 1% | [4]; [8] 21% | [4]; at 50.0 µM 22.1% | [5]; [7] 0% | [5]; [8] 38% | [5]; at 50.0 µM 29.6% | [6]; [7] -3% | [6]; [8] 47%
active: [6]; at 50.0 µM 76.8%

O=C(CCN(Cc1ccccc1)Cc1ccccc1)c1ccc2ccccc2c1
active: [1]; at 50.0 µM 76.2% | [3]; [8] 89% | [3]; at 50.0 µM 90.6% | [4]; at 50.0 µM 83.8% | [6]; at 50.0 µM 81.4%
inactive: [1]; [7] 30% | [1]; [8] 55% | [2]; [7] 28% | [2]; [8] 58% | [2]; at 50.0 µM 55.6% | [3]; [7] 59% | [4]; [7] 33% | [4]; [8] 61% | [5]; [7] 45% | [5]; [8] 69% | [5]; at 50.0 µM 60.1% | [6]; [7] 35% | [6]; [8] 68%

O=C(O)C1C(C(=O)O)C23CC2(C(=O)O)C2(C(=O)O)CCC3=C3CCCC312 (configuration not stated)
inactive: [1]; [7] 3% | [1]; at 50.0 µM 51.3% | [2]; [7] -1% | [2]; at 50.0 µM 55% | [3]; [7] -7% | [3]; at 50.0 µM 47.8% | [4]; [7] -21% | [4]; at 50.0 µM 19.4% | [5]; [7] 5% | [6]; [7] -3% | [6]; at 50.0 µM 67.8%
active: [1]; [8] 100% | [2]; [8] 99% | [3]; [8] 100% | [4]; [8] 99% | [5]; [8] 99% | [5]; at 50.0 µM 85.3% | [6]; [8] 100%

CC(C)C(OC(=O)c1ccc(NCc2cc(O)ccc2O)cc1)C(C)C
inactive: [1]; [7] 21% | [2]; [7] 23% | [3]; [7] 35% | [4]; [7] 21% | [5]; [7] 29% | [6]; [7] 27%
active: [1]; [8] 97% | [1]; at 50.0 µM 89.5% | [2]; [8] 99% | [2]; at 50.0 µM 92% | [3]; [8] 99% | [3]; at 50.0 µM 90.6% | [4]; [8] 99% | [4]; at 50.0 µM 88% | [5]; [8] 99% | [5]; at 50.0 µM 89.8% | [6]; [8] 99% | [6]; at 50.0 µM 86%
